# Bioassay records deposited in PubChem by several laboratories.
# ANO1 block – mouse TMEM16A channel inhibition, primary screen | HEK293 TMEM16A/YFP iodide influx fluorescence, ionomycin | normalized B-score (activity score, 25-100; higher = stronger inhibition) at 10 µM | actives 1.2% (n = 310,000) | AID 588511;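 active = ratio plate-corrected score three or more library SD toward inhibition, starting fluorescence score within five deviations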;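 also: score derived from kinetic fluorescence span divided by baseline fluorescence per well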
# M1 PAM parental – nonselective activator or artifact in parental CHO-K1 calcium assay; ATP EC20, Fluo-8 calcium fluorescence; 0% at ATP EC20, 100% at ATP max; activation, % at 3 µM; actives 0.02% (n = 360,000); AID 602247;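 active = activation above the run cutoff, the mean activation of all test compounds plus 3 SD, cut at about 40% in these data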;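 also: peak over basal fluorescence ratio in a 140 s read after ATP addition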
# CHO-K1 Ca antag – counter-screen for M1 antagonists: effect in parental CHO-K1 cells; ATP-induced calcium, Fluo-8 fluorescence; inhibition, % at 3 µM; actives 0.6% (n = 360,000);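 active = inhibition above a per-plate cutoff, the plate's mean sample inhibition plus 3 SD, cut at about 24% in these data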;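 also: 0% = DMSO plus EC80 ATP and 100% = DMSO alone without ATP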
# NTR1 agonist – activates human neurotensin receptor 1. NTR1-U2OS beta-arrestin-GFP spot imaging, agonist mode. activation, % at 20 µM. actives 0.17% (n = 330,000). AID 493036;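 active = activation at or above 40% of the spot to cytoplasm intensity ratio, with at least 20 cells analyzed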;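 also: 0% = DMSO without peptide and 100% = 100 nM NTR1 peptide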
# Target sequence (P30989 whole entry, looked up): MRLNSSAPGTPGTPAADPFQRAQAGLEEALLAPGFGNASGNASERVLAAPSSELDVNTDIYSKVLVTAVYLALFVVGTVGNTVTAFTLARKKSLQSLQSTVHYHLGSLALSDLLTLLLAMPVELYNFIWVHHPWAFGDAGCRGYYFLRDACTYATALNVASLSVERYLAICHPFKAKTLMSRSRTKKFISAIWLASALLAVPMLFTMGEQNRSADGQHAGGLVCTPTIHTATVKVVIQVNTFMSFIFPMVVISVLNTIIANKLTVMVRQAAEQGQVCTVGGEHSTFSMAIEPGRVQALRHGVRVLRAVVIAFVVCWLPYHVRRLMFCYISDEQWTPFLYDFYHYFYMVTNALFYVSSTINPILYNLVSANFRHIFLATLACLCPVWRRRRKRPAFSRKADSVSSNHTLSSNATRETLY
# CHO-K1 Ca ag – M1 agonist counterscreen hit in parental CHO-K1 cells | Fluo-8 calcium fluorescence; scaled to maximal ATP response, vehicle zero | activation, % at 3 µM | actives 0.48% (n = 360,000); in the data active = activation above about 15%;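 also: untransfected CHO-K1 host cells lacking M1 receptor as counterscreen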
# ANO1 activ – mouse TMEM16A channel activation, primary screen; B-score at 10 µM; actives 0.3% (n = 340,000); Q8BHY3; HEK293 TMEM16A/YFP-H148Q/I152L, iodide quench fluorescence; active compounds read low;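 active = fluorescence-ratio B-score plate-corrected deviation score at least 3 library SD below zero, with starting fluorescence score within 5 deviations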;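 also: channel opened by trigger with iodide after compound preincubation; score built on the fluorescence ratio of max minus min over baseline; more negative score means more quench and so TMEM16A activation or potentiation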
# An asterisk follows results filed as active; i = inactive; · = no result shown; ! = a repeat was not active. Compounds with a hit are over-represented: about 2.2% of the library has one in this group of screens.
SMILES,ANO1 block,M1 PAM parental,CHO-K1 Ca antag,NTR1 agonist,CHO-K1 Ca ag,ANO1 activ
CC(=O)c1ccc(OCCCC(=O)OCC(=O)N2CCN(S(=O)(=O)c3ccc(C)cc3C)CC2)cc1,·,-3,14,·,18*,i
Cc1oncc1-c1csc(-c2ccccc2Cl)n1,i,18,-23,0,0,i
COc1cccc(C2=Cc3ccc(F)cc3C(CC(C)=O)N2c2ccc(C#CC3(O)CCCCC3)cc2)c1 (stereo unspecified),·,46*,-28,·,2,·
O=C(COc1ccc2c(-c3ccccc3)cc(=O)oc2c1)N[C@@H](Cc1c[nH]c2ccc(O)cc12)C(=O)O,i,8,-11,3,0,i
CC1(C)CC(=O)C=C(c2ccc(COC(=O)C(c3ccccc3)c3ccccc3)cc2)C1=O,·,10,-7,·,1,·
COCCCn1cc(CN2CC(N3CCN(Cc4ccccc4F)CC3)CS2(=O)=O)nn1 (stereo unspecified),·,-11,0,·,0,·
NCCOc1ccc(C23CC4CC(CC(C4)C2)C3)cc1,i,25,-6,0,17*,i
S=C(Nc1ccccc1Cl)NC1CCN(Cc2ccccc2)CC1,i,-1,8,3,1,i
CSc1ncccc1C(=O)OCC(=O)NC1CCC(C)CC1 (stereo unspecified),·,0,-10,0,1,i
CCN(CC(=O)Nc1ccccc1C(F)(F)F)C(=O)c1ccccc1Cc1ccccc1,i,9,-6,0,0,i
COc1cccc(Oc2coc3c(CN4CCOCC4)c(O)ccc3c2=O)c1,i,-2,28*,-1,0,i
Cc1ccnc(NC(=O)c2ccc(COc3ccc(Cl)cc3)o2)c1,i,9,2,0,0,-10*
COc1ccccc1C(CC(N)=O)c1ccco1 (stereo unspecified),i,9,2,0,0,i
O=C(O)Cc1sc(NC2CCCCC2)nc1-c1ccc(Cl)cc1,i,32,-19,2,3,i
CC(=O)c1cccc(NC(=O)c2cccc(S(=O)(=O)N3CCOCC3)c2)c1,i,8,-16,1,3,i
CCOC(=O)C1CCN(CC(C)(C)NS(=O)(=O)c2ccccc2)CC1,i,1,-1,0,19*,i
O=C(Nc1ccc2c(c1)OCCO2)C(c1cc2ccccc2o1)N1CCN(C/C=C/c2ccccc2)CC1 (stereo unspecified),·,46*,-30,·,2,·
CCNC(=O)C1CCCN(C(=O)c2cc(F)cc(F)c2)CC1 (stereo unspecified),·,19,-12,·,1,·
O=C(Nc1ccccc1)c1cc(C2CCCN(C(=O)c3cccs3)C2)on1 (stereo unspecified),·,-9,24*,·,0,·
O=C(Nc1ccccc1)Nc1cccc(C(F)(F)F)c1,i,-11,30*,1,11,i
CS(=O)(=O)N1CCN(c2ccccc2NC(=O)c2ccc3c(c2)OCCO3)CC1,i,6,-6,1,19*,i
CCOC(=O)c1[nH]c2ccc(OC)cc2c1NC(C)=O,i,13,-8,0,0,·
COc1ccc(C(NC(=O)C2CCN(Cc3ccc(Oc4ccccc4)cc3)CC2)c2ccccn2)cc1 (stereo unspecified),·,12,-10,·,2,·
CN1C(=O)/C(=C/c2cn(CC(=O)N3CCCCC3)c3ccccc23)NC1=S,i,6,2,-1,1,-6.2*
CCNC(=O)C/C(C)=N/NC(=O)C12CC3CC(CC(C3)C1)C2,i,-7,24*,0,0,i
SMILES,ANO1 block,M1 PAM parental,CHO-K1 Ca antag,NTR1 agonist,CHO-K1 Ca ag,ANO1 activ
C=C(C)Cn1c(C)cc(C)c(S(=O)(=O)c2cccc(C)c2)c1=O,100*,-8,4,0,-1,i
CCOc1cc(/C=N/N=C(N)N)ccc1OCc1ccc(Cl)cc1,i,12,-7,·,0,i
O=S(=O)(Nc1nc2ccccc2nc1Nc1ccc2c(c1)OCCO2)c1cccs1,25*,13,-12,1,4,i
O=C(Cc1ccc(NC(=O)C2CCN(C(=O)C3CCCC3)CC2)cc1)Nc1ccc(C(=O)N2CCOCC2)cc1,·,9,-2,·,2,·
COc1cc(O)c(C=Nc2ccccc2NS(=O)(=O)c2ccc(C)cc2)c(OC)c1,·,1,-8,·,0,i
COc1ccc(NC(=O)CN2CCN(C3c4ccccc4-c4ccccc43)CC2)cc1,i,53*,-27,8,2,i
CCOc1ccc(OCC)c(NS(=O)(=O)c2ccc3c(c2)n(C)c(=O)c(=O)n3C)c1,i,-3,10,-1,0,i
CCN1/C(=C/C(C)=C/c2sc3ccccc3[n+]2CC)Sc2ccccc21,i,-8,34*,-2,20*!,i
COCc1cn(-c2nc3ccccc3s2)nn1,·,2,-6,·,0,·
COc1ccc(NC(=O)C2(N(CC(C)C)C(=O)Cn3nnnc3N)CCCCC2)cc1,i,-8,25*,-3,0,i
O=C(Nc1ccccc1)c1ccccc1OCc1ccc(F)cc1,i,-5,9,4,3,i
Cc1ccccc1NCC(=O)Nc1cc(S(=O)(=O)N2CCCCC2)ccc1C,·,1,-7,1,1,i
